This is an account of results in PubChem BioAssay (NCATS).

Each structure is given as a SMILES string. Values joined by “and” are separate entries in the source; they are usually repeats but may differ in a detail not shown here. Equal entries are not always repeated. Records with an inconclusive call do not appear. Values without a mark were called inactive. Active and inactive are the calls of the source. Calls come from the whole dose curve; as a rule, active = well fitted cell-killing curve with a large enough effect; inconclusive = small, poorly fitted or top-dose-only effect; inactive = flat fitted curve, though single readings scatter. Peptide text beside a SMILES is read from it. * marks the point of attachment. Cbz = O=C(OCc1ccccc1)*
Potency is the fitted concentration of half-maximal effect.

This test can be described thus: Cellular viability qHTS for adrenocortical cancer (ACC) cell line NCI-H295R (AID 1963990).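 For activity change, negative = viability loss: 0% = DMSO only wells and -100% = full killing with cytotoxic reference compound.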 Note: nearly all actives have a fitted effect of over 60% in size. Conditions: CellTiter-Glo ATP luminescence, 48 h; series mostly up to 46.1 µM; activity change, negative = viability loss: at the top concentration. In outline: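 Readout: CellTiter-Glo luminescence, 20 min RT. Exposure: 48 h, 37C/5% CO2. Cells: NCI-H295R, ITS-DMEM serum-free. Range: up to 46 uM. Analysis: 4PL fit, IC50 plus efficacy.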
With `N#Cc1c(N(CC(=O)O)CC(=O)O)sc(C(=O)O)c1CC(=O)O`, the “activity change, negative = viability loss” value is -2.51%. `CNC1CCC(N(Cc2cccc(-c3ccncc3)c2)C(=O)c2sc3ccccc3c2Cl)CC1` (stereo not given): the Potency was 6.31 µM (active). For the compound `CN(C)S(=O)(=O)c1ccc2c(c1)C(=Cc1cc3c([nH]1)CCCC3)C(=O)N2`, the “activity change, negative = viability loss” value is -7.62%. For the compound `O=C1N(c2ccccc2)c2ccccc2C1(Cc1ccncc1)Cc1ccncc1`, the Potency entry was “inactive”. For the compound `OC(Cn1cncn1)(Cn1cncn1)c1ccc(F)cc1F`, the Potency entry was “inactive”. With `Cc1nc(N)ncc1-c1nc(N2CCOCC2)c2sc(C(C)(C)O)cc2n1`, the Potency is 2.24 µM (active). `CCCCCCCCCCCCCC(=O)N[C@H](CO)[C@H](O)c1ccc([N+](=O)[O-])cc1`: the “activity change, negative = viability loss” value is -1.45%. For `CN1CCN(CCCN2c3ccccc3Sc3ccc(C(F)(F)F)cc32)CC1`, the Potency was 23.1 µM (active).

Regarding `O=C(Nc1cccc(Cl)c1)Nc1ncc(CCNc2ncnc3ccsc23)s1`, the Potency was 3.55 µM (active). Regarding `O=C(O)Cc1cccc(OCCCN(Cc2cccc(C(F)(F)F)c2Cl)CC(c2ccccc2)c2ccccc2)c1`, the Potency is 22.4 µM (active). Still for that read-out and setting: with `COc1ccc(C2CNC(=O)C2)cc1OC1CCCC1` (stereo not given) the entry was “inactive”; with `CC(C)c1cnn2c(NCc3ccccc3)cc(N[C@@H](CO)[C@H](O)CO)nc12`, 0.631 µM (active); with `CC(C)C[C@@H](C=O)NC(=O)[C@H](CC(C)C)NC(=O)[C@H](CC(C)C)NC(=O)OCc1ccccc1` (Cbz-Leu-Leu-Leu-aldehyde), 1.26 µM (active). On the same count and under the same terms, for `CCS(=O)(=O)c1cccc(-c2cc(C(=O)NC3CCN(C)CC3)c(C)c3[nH]c4ncc(C)cc4c23)c1` the value was 17.8 µM (active); for `CN1CCN(Cc2ccc(NC(=O)Nc3ccc(Oc4cc(NC(=O)C5CC5)ncn4)cc3)cc2C(F)(F)F)CC1`, 1.26 µM (active).

Consider `Cc1ccn(-c2ccc(-c3ncco3)cc2)c(=O)c1-c1ccc2nc(N)ncc2c1`, for which the “activity change, negative = viability loss” value was -6.62%. As to `CC#C[C@]1(O)CC[C@H]2[C@@H]3CCC4=CC(=O)CCC4=C3[C@@H](c3ccc(N(C)C)cc3)C[C@@]21C`, the Potency is 20.6 µM (active) and 25.1 µM (active). Still for that read-out and setting: with `Oc1ccc2ccccc2c1SSc1c(O)ccc2ccccc12` the figure was 31.6 µM (active); with `N[C@@H](Cc1cc(I)c(Oc2cc(I)c(O)c(I)c2)c(I)c1)C(=O)O`, “inactive”. On the same count and under the same terms, with `Cc1nc(-c2ccc(OCC(C)C)c(C#N)c2)sc1C(=O)O` the entry was “inactive”; with `C=CC(=O)N1CCc2ccc(-n3c(=O)ccc4cnc5ccc(-c6cnn(C)c6)cc5c43)cc21`, 0.506 µM (active). Turning to `Cc1cc(O)c2c(c1)C(=O)c1cccc(O)c1C2=O`, the “activity change, negative = viability loss” value is 8.89%. For the compound `Cc1onc(-c2ccccc2Cl)c1C(=O)N[C@@H]1C(=O)N2[C@@H]1SC(C)(C)[C@@H]2C(=O)O`, the “activity change, negative = viability loss” value is -22.6%. As for `CCC(=O)N[C@H]1CC[C@H](C(=O)N(C)c2ccc(-c3nc4ccccc4o3)cc2)C1`, the “activity change, negative = viability loss” value is -24.1%. On to `Cc1cnc(Nc2ccc(OCCN3CCCC3)cc2)nc1Nc1cccc(S(=O)(=O)NC(C)(C)C)c1`, for which the Potency is 10 µM (active). On the same count and under the same terms, with `O=C(O)c1cc(=O)c2c(OCC(O)COc3cccc4oc(C(=O)O)cc(=O)c34)cccc2o1` the entry was “inactive”.

Turning to `Nc1ccccc1NC(=O)c1ccc(CNC(=O)OCc2cccnc2)cc1`, the Potency was 2 µM (active). Take `c1ccc2c(Oc3nc(Nc4ccc(N5CCOCC5)cc4)c4ncn(C5CCCCC5)c4n3)cccc2c1`: the “activity change, negative = viability loss” value is 18.5%. Take `Cc1cnc(Nc2ccc(CN3CCOCC3)cc2)nc1Nc1cccc(S(=O)(=O)NC(C)(C)C)c1`: the Potency was 4.47 µM (active). `Cc1cnc(C(=O)O)c[n+]1[O-]`: the “activity change, negative = viability loss” value is -26.6%. On to `N=c1ccn2c(n1)O[C@H]1[C@@H](O)[C@@H](CO)O[C@H]12`, for which the “activity change, negative = viability loss” value was -24.4%.

For `C#Cc1cccc(Nc2ncnc3cc(OC)c(OCCCCCCC(=O)NO)cc23)c1`, the Potency is 2 µM (active). Same read-out and setting: for `Cc1cc(CN2CCN(c3c(Br)cnc4nc(-c5ccc(N6CCN(C)CC6)cc5)[nH]c34)CC2)no1` the value was 28.2 µM (active). For `CCOC(=O)c1ccc(C#Cc2ccc3c(c2)C(C)(C)CCS3)nc1`, the “activity change, negative = viability loss” value was -19.5%. As for `NNC(=O)c1ccncc1`, the Potency entry is “inactive”.
